The source of these data is PubChem BioAssay (NCATS).

Records with an inconclusive call do not appear. Unmarked numbers belong to inactive results. Calls of active or inactive are those of the source. The call rests on the fitted dose curve; in most records, active means well fitted curve in the direction sought with a large enough effect; inconclusive means small, poorly fitted or top-dose-only effect, or another doubt; inactive means no such curve, though single readings can be large; an effect the other way counts as inactive or inconclusive.
Potency means the concentration at half of the fitted maximal effect.

A short description of the first assay: qHTS of pediatric cancer cell lines to identify multiple opportunities for drug repurposing: Confirmatory screen for NB1643 cells (AID 1347109). Further: nearly all actives have a fitted effect of over 45% in size.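 On activity change, negative = cytotoxic: plate controls were DMSO for no effect and bortezomib for full effect.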 Conditions: NB1643 neuroblastoma cell viability; series mostly up to 45.9 µM; activity change, negative = cytotoxic: at the top concentration. Put shortly:
(§1)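 Viability after 48 h compound treatment at 37C, 500-1,000 cells/well, read as ATP luminescence with CellTiter-Glo. Primary screens used 11-point (MIPE, 0.78 nM-46 µM) or 8-point (NPC, 0.59 nM-46 µM) final concentrations; follow-up screens used 11-point dilutions.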
(In general: In qHTS, concentration-response curves come from the screen itself.)
With `CS(=O)(=O)N1CCc2c(-c3cnc(N)nc3)nc(N3CCOCC3)nc21`, the Potency is 1650 nM (active).

For `COc1cc2ncnc(Nc3cccc(Br)c3)c2cc1OC`, the Potency was 18500 nM (active).

As to `COc1cc(OC)c(C=CS(=O)(=O)Cc2ccc(OC)c(NCC(=O)O)c2)c(OC)c1`, the Potency was 414 nM (active).

As for `CN(CC(=O)N(Cc1ccc(C2CCCCC2)cc1)c1ccc(C(=O)O)c(O)c1)S(=O)(=O)c1c(F)c(F)c(F)c(F)c1F`, the Potency was 26100 nM (active).

Turning to `Cn1cc(-c2cnn3c(N)c(Br)c([C@H]4CCCNC4)nc23)cn1`, the Potency was 1850 nM (active).

Consider `COC(=O)C1C2CC3c4[nH]c5cc(OC)ccc5c4CCN3CC2CC(OC(=O)c2cc(OC)c(OC)c(OC)c2)C1OC` (stereo not drawn), for which the Potency was 5220 nM (active).

For the compound `NS(=O)(=O)OC[C@@H]1C[C@@H](n2ccc3c(N[C@H]4CCc5ccccc54)ncnc32)C[C@H]1O`, the “activity change, negative = cytotoxic” value is -23.6%.

A further assay in a line: qHTS of pediatric cancer cell lines to identify multiple opportunities for drug repurposing: Confirmatory screen for A673 cells (AID 1347110). Further: nearly all actives have a fitted effect of over 65% in size. As to conditions: A673 Ewing sarcoma cell viability; series mostly up to 45.9 µM; activity change, negative = cytotoxicity: at the top concentration. Put shortly: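 Viability was read as ATP luminescence (CellTiter-Glo) after 48 h of compound exposure at 37 C in A673 cells seeded at 500-1,000/well. Titrations reached 46 uM final, with 11 points in the confirmatory screen. Concentration-response curves were fitted directly.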
As to `CNC(=O)Nc1ccc(-c2nc(N3CC4CCC(C3)O4)c3cnn(C4CCC5(CC4)OCCO5)c3n2)cc1`, the Potency is 1040 nM (active).

In the case of `CS(=O)(=O)N1CCc2c(-c3cnc(N)nc3)nc(N3CCOCC3)nc21`, the Potency was 4140 nM (active).

`COc1cc2ncnc(Nc3cccc(Br)c3)c2cc1OC`: the Potency was 14700 nM (active).

With `COc1cc(OC)c(C=CS(=O)(=O)Cc2ccc(OC)c(NCC(=O)O)c2)c(OC)c1`, the Potency was 369 nM (active).

For `CC(=O)O[C@@]12CO[C@H]1C[C@H](O)[C@@]1(C)C(=O)[C@H](O)C3=C(C)[C@@H](OC(=O)C(O)[C@@H](NC(=O)OC(C)(C)C)c4ccccc4)C[C@@](O)([C@@H](OC(=O)c4ccccc4)[C@@H]21)C3(C)C` (stereo partly drawn), the Potency is 5.2 nM (active).

For the compound `Cn1cc(-c2cnn3c(N)c(Br)c([C@H]4CCCNC4)nc23)cn1`, the Potency is 14700 nM (active).

Consider `COC(=O)C1C2CC3c4[nH]c5cc(OC)ccc5c4CCN3CC2CC(OC(=O)c2cc(OC)c(OC)c(OC)c2)C1OC` (stereo not drawn), for which the Potency is 3290 nM (active).

A short description of the next assay: qHTS of pediatric cancer cell lines to identify multiple opportunities for drug repurposing: Confirmatory screen for SK-N-MC cells (AID 1347111).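 Further: cells exposed to compound for 48 h before the readout; nearly all actives have a fitted effect of over 70% in size.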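 On activity change, negative = cytotoxic: plate controls were DMSO for no effect and bortezomib for full effect.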 As to conditions: SK-N-MC cell viability; series mostly up to 45.9 µM; activity change, negative = cytotoxic: at the top concentration. The gist of the method: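 SK-N-MC cells at 500-1,000 cells/well in growth media were pre-incubated 5 h, then exposed to compounds at 11-point dilutions for 48 h at 37 degrees C, 5% CO2. Viability was read as CellTiter-Glo luminescence.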
Take `CNC(=O)Nc1ccc(-c2nc(N3CC4CCC(C3)O4)c3cnn(C4CCC5(CC4)OCCO5)c3n2)cc1`: the Potency is 585 nM (active).

`COc1cc2ncnc(Nc3cccc(Br)c3)c2cc1OC`: the Potency is 11700 nM (active).

Regarding `CC(=O)O[C@@]12CO[C@H]1C[C@H](O)[C@@]1(C)C(=O)[C@H](O)C3=C(C)[C@@H](OC(=O)C(O)[C@@H](NC(=O)OC(C)(C)C)c4ccccc4)C[C@@](O)([C@@H](OC(=O)c4ccccc4)[C@@H]21)C3(C)C` (stereo partly drawn), the Potency was 6.6 nM (active).

`Cn1cc(-c2cnn3c(N)c(Br)c([C@H]4CCCNC4)nc23)cn1`: the Potency is 827 nM (active).

Take `COC(=O)C1C2CC3c4[nH]c5cc(OC)ccc5c4CCN3CC2CC(OC(=O)c2cc(OC)c(OC)c(OC)c2)C1OC` (stereo not drawn): the Potency is 369 nM (active).

Regarding `N#Cc1c(C2CCNCC2)cc(-c2c(O)cccc2OCC2CC2)nc1N`, the “activity change, negative = cytotoxic” value is 5.01%.

On to `NS(=O)(=O)OC[C@@H]1C[C@@H](n2ccc3c(N[C@H]4CCc5ccccc54)ncnc32)C[C@H]1O`, for which the “activity change, negative = cytotoxic” value is -39.8%.

Another assay is described as follows: qHTS of pediatric cancer cell lines to identify multiple opportunities for drug repurposing: Confirmatory screen for BT-12 cells (AID 1347112). Further: nearly all actives have a fitted effect of over 55% in size. On activity change, negative = cytotoxic: on the % scale 0 is the no-effect control and ±100 the full control effect. As to conditions: BT-12 rhabdoid tumor cells, viability; series mostly up to 45.9 µM; activity change, negative = cytotoxic: at the top concentration. The gist of the method:
as §1
As for `CN(CC(=O)N(Cc1ccc(C2CCCCC2)cc1)c1ccc(C(=O)O)c(O)c1)S(=O)(=O)c1c(F)c(F)c(F)c(F)c1F`, the “activity change, negative = cytotoxic” value was -14.2%.

Turning to `Cn1cc(-c2cnn3c(N)c(Br)c([C@H]4CCCNC4)nc23)cn1`, the “activity change, negative = cytotoxic” value is -8.34%.

As to `COC(=O)C1C2CC3c4[nH]c5cc(OC)ccc5c4CCN3CC2CC(OC(=O)c2cc(OC)c(OC)c(OC)c2)C1OC` (stereo not drawn), the Potency is 2610 nM (active).

Turning to `N#Cc1c(C2CCNCC2)cc(-c2c(O)cccc2OCC2CC2)nc1N`, the “activity change, negative = cytotoxic” value is -1.3%.

For the compound `NS(=O)(=O)OC[C@@H]1C[C@@H](n2ccc3c(N[C@H]4CCc5ccccc54)ncnc32)C[C@H]1O`, the “activity change, negative = cytotoxic” value was -21.3%.

The next assay can be described thus: qHTS of pediatric cancer cell lines to identify multiple opportunities for drug repurposing: Confirmatory screen for LAN-5 cells (AID 1347113). Further: nearly all actives have a fitted effect of over 65% in size. On activity change, negative = cytotoxicity: on the % scale 0 is the no-effect control and ±100 the full control effect. Conditions: LAN-5 neuroblastoma cell viability; series mostly up to 45.9 µM; activity change, negative = cytotoxicity: at the top concentration. Put shortly: as §1
For `CNC(=O)Nc1ccc(-c2nc(N3CC4CCC(C3)O4)c3cnn(C4CCC5(CC4)OCCO5)c3n2)cc1`, the Potency is 585 nM (active).

As for `CS(=O)(=O)N1CCc2c(-c3cnc(N)nc3)nc(N3CCOCC3)nc21`, the Potency was 1170 nM (active).

For the compound `COc1cc2ncnc(Nc3cccc(Br)c3)c2cc1OC`, the Potency was 16500 nM (active).

Regarding `COc1cc(OC)c(C=CS(=O)(=O)Cc2ccc(OC)c(NCC(=O)O)c2)c(OC)c1`, the Potency is 1170 nM (active).

For the compound `CC(=O)O[C@@]12CO[C@H]1C[C@H](O)[C@@]1(C)C(=O)[C@H](O)C3=C(C)[C@@H](OC(=O)C(O)[C@@H](NC(=O)OC(C)(C)C)c4ccccc4)C[C@@](O)([C@@H](OC(=O)c4ccccc4)[C@@H]21)C3(C)C` (stereo partly drawn), the “activity change, negative = cytotoxicity” value is -28.9%.

On to `Cn1cc(-c2cnn3c(N)c(Br)c([C@H]4CCCNC4)nc23)cn1`, for which the Potency was 5850 nM (active).

For the compound `COC(=O)C1C2CC3c4[nH]c5cc(OC)ccc5c4CCN3CC2CC(OC(=O)c2cc(OC)c(OC)c(OC)c2)C1OC` (stereo not drawn), the Potency is 14700 nM (active).

A further assay in a line: qHTS of pediatric cancer cell lines to identify multiple opportunities for drug repurposing: Confirmatory screen for SJ-GBM2 cells (AID 1347116). Further: nearly all actives have a fitted effect of over 60% in size.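 On activity change, negative = cytotoxic: plate controls were DMSO for no effect and bortezomib for full effect.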 As to conditions: SJ-GBM2 glioblastoma cells, viability; series mostly up to 45.9 µM; activity change, negative = cytotoxic: at the top concentration. The gist of the method:
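Viability measured as metabolically active cells via CellTiter-Glo luminescence following 48 hours of compound exposure, 11-point dilutions in confirmatory testing. 500-1,000 cells/well plated 5 hours before dosing; controls were DMSO and 2.3 µM bortezomib.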
On to `CNC(=O)Nc1ccc(-c2nc(N3CC4CCC(C3)O4)c3cnn(C4CCC5(CC4)OCCO5)c3n2)cc1`, for which the Potency is 1040 nM (active).

As to `CS(=O)(=O)N1CCc2c(-c3cnc(N)nc3)nc(N3CCOCC3)nc21`, the Potency was 7370 nM (active).

For `COc1cc2ncnc(Nc3cccc(Br)c3)c2cc1OC`, the Potency was 3690 nM (active).

`CN(CC(=O)N(Cc1ccc(C2CCCCC2)cc1)c1ccc(C(=O)O)c(O)c1)S(=O)(=O)c1c(F)c(F)c(F)c(F)c1F`: the “activity change, negative = cytotoxic” value was -16.1%.

`NS(=O)(=O)OC[C@@H]1C[C@@H](n2ccc3c(N[C@H]4CCc5ccccc54)ncnc32)C[C@H]1O`: the “activity change, negative = cytotoxic” value was 14.9%.
